Compounds without any hit were thinned out: in the full panel of roughly 83,000, 20% have a hit.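 Plates (96-well) were seeded with cells, treated with compound at one concentration, and incubated for 48 hours before percent growth was determined.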 Activity calls are given as the source filed them. The calls were made as follows: active = growth percent below 10; inactive = the rest.

This test has as its system MDA-MB-468 breast. Kind of test: NCI-60 one-dose screen, 48 h (100 = growth as untreated, 0 = no growth, -100 = all killed). To be noted: 10 µM unless noted.
For `COc1cc([C@@H]2c3cc4c(cc3[C@H](OC3OC5COC(c6ccccc6)OC5C(O)C3O)[C@H]3COC(=O)[C@H]23)OCO4)cc(OC)c1OC` (stereo not given in full), the growth was 17.5% (inactive).

For `CC1CN(S(=O)(=O)c2oc(-c3ccc(Cl)cc3)nc2C#N)CC(C)O1` (stereo not given), the growth is 70% (inactive).

With `O=C1/C(=C\c2ccc(Cl)cc2)CN(C(=O)c2ccccc2)C/C1=C\c1ccc(Cl)cc1`, the growth was -17.7% (active).

On to `N#Cc1c(-c2ccc(Cl)cc2)nc(SCc2ccc(F)cc2)nc1N1CCNCC1`, for which the growth is -62.5% (active).

Take `CC1CCC(C(C)C)C(NN)C1` (stereo not given): the growth is 110% (inactive).

`COc1ccc([C@H]2[C@H](O)C(=O)N2c2cc(OC)c(OC)c(OC)c2)cc1Cl`: the growth was 10.9% (inactive).

Take `Cn1cc(-c2nc3c(F)cc4[nH]ncc4c3c3c2CCCC3)c(C(F)(F)F)n1`: the growth was 33% (inactive).

`COc1cc2nc(-c3ccc(-c4nn[nH]n4)cc3)[nH]c(=O)c2cc1OC`: the growth was 104% (inactive).

For `O=C1C(Cl)C(c2ccccc2Cl)N1n1cnnc1` (stereo not given), the growth is 106% (inactive).

For the compound `CCN(CC)CC(O)CNc1c2ccc([N+](=O)[O-])cc2nc2cc(OC)c(OC)cc12` (stereo not given), the growth was -44.5% (active).

As to `CN(C)CCOc1nc2c3ccncc3cc(-c3cccc(Cl)c3)c2c2cnccc12`, the growth was 38.3% (inactive).

As to `CCCCCCN(CCCCCC)CCC(O)c1ccc2ccccc2c1` (stereo not given), the growth is 18.6% (inactive).

For `Oc1[nH]c2ccc(Cl)cc2c1/C=c1/ccc2c(c1)N=C(c1cc(F)cc(F)c1)N=2`, the growth was 53% (inactive).

Consider `COc1ccc(S(=O)(=O)Nc2ccc(OCc3nnc(-c4ccc(Cl)cc4)o3)c(F)c2)cc1`, for which the growth is 15.2% (inactive).

`COc1ccc(Nc2c3ccccc3nc3ccccc23)cc1`: the growth is 14.1% (inactive).

Turning to `CCCCCCCC/C=C\CCCCCCCCOc1cccc(CC(=O)NCC[N+]2(C)CCCCC2)c1`, the growth is 52.6% (inactive).

As to `C=CC[C@]1(O)CC[C@H]2[C@@H]3CCc4cc(O)ccc4[C@H]3CC[C@@]21C`, the growth was 87.4% (inactive).

`c1ccc(CC(NCCNC(Cc2ccccc2)c2ccccc2)c2ccccc2)cc1` (stereo not given): the growth was -32.9% (active).

For `CC(=O)NC(CCC(=O)c1ccccc1)C(=O)O` (stereo not given), the growth is 93.6% (inactive).

Consider `CC(C)(C)CC(N)=O`, for which the growth was 101% (inactive).

Take `CC(C)(C#N)c1cc(F)cc(C(=O)Nc2cc(Nc3ncccc3-c3ncnc4nc[nH]c34)ccc2F)c1`: the growth is 107% (inactive).

Regarding `FC(F)(F)c1cc(-c2nnc3n2N=C(N2CCCC2)CS3)cc(C(F)(F)F)c1`, the growth was 66.3% (inactive).

Consider `CN(C)CCOC(=O)C(C)(C)C`, for which the growth was 98.9% (inactive).

For the compound `NC(N)=N/N=C/c1ccc([N+](=O)[O-])cc1`, the growth is 85.5% (inactive).

In the case of `CSc1nnc(-c2cc3c([nH]c4ccccc43)c(-c3cccc(O)c3)n2)n1-c1ccccc1`, the growth is 33.4% (inactive).

With `COc1ccc(/C=C2\CCC/C(=C\c3ccc(OC)c(OC)c3)C2=O)cc1OC`, the growth was -16.6% (active).

As to `N[C@@H]1CCCN(c2c(/C=C3\SC(=O)NC3=O)cccc2-c2ccccc2)C1`, the growth is 55.8% (inactive).

As for `CN(C)c1ccc(-c2c(C#N)c(N)n3nc(N)c(C#N)c3c2C#N)cc1`, the growth is 81.3% (inactive).

As for `COc1cc2c3c(c4c5ccccc5[nH]c4c2c(OC)c1OC)C(=O)N(CCN1CCCCC1)C3=O`, the growth is 63.7% (inactive).

Consider `O=C1Nc2ccccc2/C1=C/c1cccn1CCCCCn1c2ccccc2c(=O)c2ccccc21`, for which the growth is 37.6% (inactive).

Regarding `O=C(NCCNc1nccc(-c2c(-c3cccc(O)c3)nc3sccn23)n1)c1ccccc1`, the growth is 54.7% (inactive).

As to `CCC(C)C1CCC(O)CC1` (stereo not given), the growth was 101% (inactive).

Turning to `COC(=O)[C@H](Cc1ccc(O)cc1)NC(=O)[C@@H](OC)[C@@H]1Cc2cc3cc(OC4CC(OC5CC(O)C(O)C(C)O5)C(O)C(C)O4)c(C)c(O)c3c(O)c2C(=O)[C@H]1OC1CC(OC2CC(OC3CC(C)(O)C(O)C(C)O3)C(O)C(C)O2)C(O)C(C)O1` (stereo not given in full), the growth is -25.5% (active).

Regarding `CN(C)CCS(=O)(=O)Nc1cc(-c2ccc3ncnc(Nc4ccc(F)c(Cl)c4)c3c2)cnc1Cl`, the growth is -53% (active).

As for `ClCCOCCOc1ccc(C2CCCCC2)cc1`, the growth was 91.2% (inactive).

In the case of `CC(C)(C)[C@H](OCc1cn([C@H]2C[C@@H](O)[C@@H](CO)O2)c(=O)[nH]c1=O)c1ccc(C#Cc2ccccc2)cc1[N+](=O)[O-]`, the growth is 68.2% (inactive).

Regarding `COC(=O)/C=C/C(=O)NC(N)=O`, the growth was 90.8% (inactive).

`COc1cccc(/C=C2\COc3ccc(O)cc3C2=O)c1`: the growth is 66.2% (inactive).

For `O=C1Nc2ccc(Cl)cc2/C1=N/c1nc(-c2ccc(Cl)cc2)cs1`, the growth is -18% (active).

For the compound `COc1ccc(C(C)c2cc(OC)c(OC)c(OC)c2)cc1` (stereo not given), the growth is 41.6% (inactive).

Values taken from PubChem BioAssay (NCI).
